Screens deposited in PubChem by National Center for Advancing Translational Sciences (NCATS).
Only some compounds are listed: those with a hit (about 2.2% of all), similar ones and a draw of the others.
VACV Venus inh = vaccinia inhibition (Venus reporter) | Vaccinia virus Venus reporter expression, fluorescence | Potency, µM (titrated, usually from 36.5 µM), for inactives: at the highest dose activity change, negative = inhibition, actives largely listed as inhibitors | actives 0.46% (n = 330,000) | AID 720580; calls by dose curve; tested in A549 cells; further: nearly all actives have a fitted effect of over 30% in size
Giardia FBPA inh = Giardia lamblia aldolase inhibition. purified Giardia FBPA. Potency, µM (doses to about 59.6 µM), without a hit: at the highest dose activity, negative = inhibition, hits mostly inhibitors. actives 0.71% (n = 290,000). AID 2451; active means well fitted inhibition curve with a large enough effect; inconclusive means small, poorly fitted or top-dose-only effect, or effect the other way; further: nearly all actives have a fitted effect of over 55% in size
Target sequence (A8B2U2 whole entry, looked up): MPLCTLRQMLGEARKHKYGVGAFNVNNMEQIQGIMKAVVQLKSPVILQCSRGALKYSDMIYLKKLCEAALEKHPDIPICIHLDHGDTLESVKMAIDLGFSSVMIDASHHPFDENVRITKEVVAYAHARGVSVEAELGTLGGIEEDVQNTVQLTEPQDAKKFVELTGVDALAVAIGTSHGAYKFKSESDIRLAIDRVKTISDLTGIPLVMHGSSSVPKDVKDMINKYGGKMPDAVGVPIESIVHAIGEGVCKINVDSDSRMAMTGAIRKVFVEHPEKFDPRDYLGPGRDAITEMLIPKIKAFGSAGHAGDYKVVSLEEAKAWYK
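40 nM FBPA preincubated 10 min at RT with compound (up to 57.5 uM final), then substrate plus GAPDH/TPI/NAD/arsenate coupling and diaphorase/resazurin added. Fluorescence read after 20 min at RT, 525/598 nm.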
FMDV inh = blocks foot and mouth disease virus; Potency, µM (top dose mostly 57.9 µM), inactives show at the highest dose activity change, negative = inhibition, actives largely listed as inhibitors; FMDV antiviral cell-based qHTS; actives 1.2% (n = 410,000); AID 1159524; calls by dose curve; tested in HEK293T cells; further: read-out not given here; nearly all actives have a fitted effect of over 45% in size
VACV mCherry inh = inhibitors of vaccinia virus infection (mCherry reporter signal); Potency, µM (top dose mostly 36.5 µM), inactives show at the top dose activity change, negative = inhibition, actives largely listed as inhibitors; AID 720579; actives 0.63% (n = 310,000); Vaccinia virus mCherry reporter infection, fluorescence; calls by dose curve; tested in A549 cells; further: nearly all actives have a fitted effect of over 35% in size
An asterisk follows results filed as active; i = inactive; ? = inconclusive; · = no result given; [ ] = dose if it differs, or a comment. On the % scale 0 is the no-effect control and ±100 the full control effect; potency means the concentration at half of the fitted maximal effect.

SMILES | VACV Venus inh | Giardia FBPA inh | FMDV inh | VACV mCherry inh
CC1(C)Cc2nc3oc4c(=S)nc[nH]c4c3cc2CO1 | · | 11µM* | 24% | ·
Cc1ccc(C)c(NC(=O)c2nc(Cl)ccc2Cl)c1 | · | 5% | 41% | ·
C[C@@H]1CN(Cc2ccc3c(c2)CN(C(=O)c2ccc(Oc4ccccc4)o2)CCO3)C[C@H](C)O1 | -21% | · | -16% | -29%
O=C(C1CCN(c2nnc(N3CCCC3=O)s2)CC1)N1CCN(c2cccc(C(F)(F)F)c2)CC1 | · | 5% | -16% | ·
O=C(NCC1Cc2cccc(-c3nccs3)c2O1)c1ccnc(Cl)c1 (stereo not drawn) | -25% | · | 10% | -10%
O=c1c2cnn(-c3ccccc3)c2nc(-c2ccco2)n1-c1ccccc1 | · | 22% | 14µM* | ·
O=S(=O)(c1ccccc1C(F)(F)F)N1CCN(c2nc(-c3ccccc3)nc3ccccc23)CC1 | -14% | · | · | -14%
COC(=O)C1CCCCN1Cc1ccc2c(c1)CN(C(=O)c1csc(-c3cccs3)n1)CCO2 (stereo not drawn) | 0% | · | -19% | -12%
CC(Sc1ncnc2sccc12)C(=O)Nc1ccc(S(N)(=O)=O)cc1 (stereo not drawn) | ? | · | -10% | 11µM*
CC(C)CNC(=O)c1cccc(NC(=O)c2ccc(Cl)c([N+](=O)[O-])c2)c1 | -10% | 0% | 28µM* | -9%
O=C(COc1ccccc1Cl)Nc1ccc(N2CCCC2)cc1 | · | · | -13% | ·
COc1ccc(CCNC(=O)c2ccc(Cl)c(S(=O)(=O)N(C)c3ccccc3)c2)cc1 | ? | -3% | 28µM* | -22%
CCOC(=O)N1C(=O)[C@@](CC)(c2ccccc2)N1C(=O)OCC | ? | -6% | 35µM* | ?
Cc1cccc(CN2CCc3c(OCC(=O)N4CCCc5ccccc54)cccc3C2=O)c1 | ? | -2% | ? | ?
CCc1ccc(N2NC(=O)/C(=C/C=C/c3ccco3)C2=O)cc1 | 1% | -8% | -2% | -15%
Cc1cccc(NC2=C(NC(=O)c3ccccc3)C(=O)c3ccccc3C2=O)c1 | -17% | ? | 0% | -24%
CC(C)(C)c1ccc(OCCC(=O)Nc2ccc(N3CCOCC3)cc2N2CCOCC2)cc1 | -26% | · | -20% | 13µM*
COCCN1CCN(C(=O)c2cnn(-c3ncc4c(n3)-c3ccc(OC)cc3CC4)c2C2CC2)CC1 | -12% | · | -22% | -21%
O=C(c1ccccc1-n1cccn1)N1CCOc2c(cc(-c3ncc(C(F)(F)F)cc3Cl)cc2OCC2CCCO2)C1 (stereo not drawn) | -5% | · | -22% | -8%
Cc1ccc2[nH]nc(C(=O)N3CCOc4ccc(CN5CCc6sccc6C5)cc4C3)c2c1 | -20% | · | -21% | 13µM*
Fc1ccc(N2CCN(c3ncnc4c3nc3n4CCCC3)CC2)cc1 | -21% | · | 1.8µM* | ?
O=C(c1cc(COc2cccc3cnccc23)on1)N1CCCC(CCCO)C1 (stereo not drawn) | · | 4% | 32µM* | ·
CCCCn1nnc(NC(=S)NC(=O)c2ccc(-c3cccc(Cl)c3Cl)o2)n1 | 0.11µM* | 18% | ? | ?
Cc1ccc(N2C(N)=C(C#N)C(c3cccnc3)C3=C2CCCC3=O)cc1 (stereo not drawn) | -5% | -19% | 4% | 0%[1.46 µM]
Cn1c(=O)n(C)c2cc([N+](=O)[O-])c(N3CCN(C(=O)c4cccc(F)c4)CC3)cc21 | -17% | 0% | ? | -27%
SMILES | VACV Venus inh | Giardia FBPA inh | FMDV inh | VACV mCherry inh
COc1cc(=O)n2c(c1C(=O)N(C)Cc1cscn1)CCN(C(=O)c1ccc(C)cc1C)CC2 | -8% | · | 3% | 0%
Cc1ccccc1OCC(=O)Nc1ccc(N2CCN(C(=O)c3ccco3)CC2)cc1 | ? | -2% | 28µM* | ?
COc1ccccc1-c1cc(C(F)(F)F)nc(S(=O)(=O)CCCC(=O)Nc2cc(OC)c(OC)c(OC)c2)n1 | -16% | · | 19% | -3%
CC1(C(=O)OCC(=O)Nc2ccc(C(N)=O)cc2)CC1(Cl)Cl (stereo not drawn) | -1% | 0% | 1% | -3%
CC(C)c1ccc(/C=N/NC(=O)c2ccccn2)cc1 | -19% | -17% | 13µM* | i
CCCCN(C)c1ncnc2c1cnn2-c1cccc(Cl)c1 | -7% | · | 7% | -9%
O=C(NCc1nnc2n1CCN(Cc1ccc(C(F)(F)F)cc1)CC2)c1cccc(F)c1 | -5% | · | -12% | -16%
COc1ccc(C(CC(=O)c2ccccc2)CC(=O)c2ccccc2)cc1 | 9% | -14% | 1% | -5%
C=C(C)[C@@H]1C2=CC(C(=O)OC)=C(C[C@@H](C(=C)C)[C@H]3O[C@H]3C3=C[C@H]1OC3=O)O2 | ? | · | · | -10%
CSc1nc(NCCOCCO)c2sc3nc(-c4ccco4)c4c(c3c2n1)CCC4 | ? | -17% | 40µM* | ·
Oc1ccc(-c2nc3c4c(ncn3n2)-c2ccccc2CC42CCCC2)cc1 | -6% | -4% | 25µM* | -14%
C=CS(=O)(=O)N(Cc1ccccc1Br)[C@H](CO)CC(C)C | 1.4µM* | · | 0% | ?
CC(C)(C)Nc1oc(-c2ccccc2)nc1-c1ccc(C(F)(F)F)cc1 | · | 1% | · | ·
C/C(CCc1ccco1)=N\NC(=O)CNc1cccc2ccccc12 | · | 20µM* | -2% | ·
CCN(CC)c1ccc(/C=C/c2ccc3ccc(OC)cc3[n+]2CC)cc1 | · | 6% | 7.9µM* | ·
CN(C)c1ccc(/C=N/Nc2cccc(C(=O)O)c2)cc1 | · | -22% | 4µM* | ·
O=C1c2ccccc2S(=O)(=O)c2cc(N3CCN(C(=O)c4ccccc4)CC3)ccc21 | ? | · | 40µM* | -14%
CSCC[C@H](NC(=O)[C@H](CC(C)C)NC(=O)CCNC(=O)[C@@H](NC(=O)[C@H](Cc1ccccc1)NC(=O)[C@H](CO)NC(=O)[C@@H](N)CC(=O)O)C(C)C)C(N)=O | · | 0% | · | ·
